The text below walks through data of paper PMC4336329 (PLoS ONE, 2015).

The structures appear in SMILES notation. The campaign covered roughly 310,000 compounds. About 14,000 (4.5%) showed an effect of 50% or more. The effect is printed as a negative number. Shown is part of a subset that was picked to be rich in strong results.
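Note: peak tail current of the secondary pulse compared with the same well before compound.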

The target in this test is human ether-à-go-go-related gene (hERG) potassium channel (human, UniProt Q12809). Description: primary screen, population patch clamp on CHO cells stably expressing hERG; higher = less effect of the substance.
human ether-à-go-go-related gene (hERG) potassium channel, sequence (Q12809 whole entry, looked up): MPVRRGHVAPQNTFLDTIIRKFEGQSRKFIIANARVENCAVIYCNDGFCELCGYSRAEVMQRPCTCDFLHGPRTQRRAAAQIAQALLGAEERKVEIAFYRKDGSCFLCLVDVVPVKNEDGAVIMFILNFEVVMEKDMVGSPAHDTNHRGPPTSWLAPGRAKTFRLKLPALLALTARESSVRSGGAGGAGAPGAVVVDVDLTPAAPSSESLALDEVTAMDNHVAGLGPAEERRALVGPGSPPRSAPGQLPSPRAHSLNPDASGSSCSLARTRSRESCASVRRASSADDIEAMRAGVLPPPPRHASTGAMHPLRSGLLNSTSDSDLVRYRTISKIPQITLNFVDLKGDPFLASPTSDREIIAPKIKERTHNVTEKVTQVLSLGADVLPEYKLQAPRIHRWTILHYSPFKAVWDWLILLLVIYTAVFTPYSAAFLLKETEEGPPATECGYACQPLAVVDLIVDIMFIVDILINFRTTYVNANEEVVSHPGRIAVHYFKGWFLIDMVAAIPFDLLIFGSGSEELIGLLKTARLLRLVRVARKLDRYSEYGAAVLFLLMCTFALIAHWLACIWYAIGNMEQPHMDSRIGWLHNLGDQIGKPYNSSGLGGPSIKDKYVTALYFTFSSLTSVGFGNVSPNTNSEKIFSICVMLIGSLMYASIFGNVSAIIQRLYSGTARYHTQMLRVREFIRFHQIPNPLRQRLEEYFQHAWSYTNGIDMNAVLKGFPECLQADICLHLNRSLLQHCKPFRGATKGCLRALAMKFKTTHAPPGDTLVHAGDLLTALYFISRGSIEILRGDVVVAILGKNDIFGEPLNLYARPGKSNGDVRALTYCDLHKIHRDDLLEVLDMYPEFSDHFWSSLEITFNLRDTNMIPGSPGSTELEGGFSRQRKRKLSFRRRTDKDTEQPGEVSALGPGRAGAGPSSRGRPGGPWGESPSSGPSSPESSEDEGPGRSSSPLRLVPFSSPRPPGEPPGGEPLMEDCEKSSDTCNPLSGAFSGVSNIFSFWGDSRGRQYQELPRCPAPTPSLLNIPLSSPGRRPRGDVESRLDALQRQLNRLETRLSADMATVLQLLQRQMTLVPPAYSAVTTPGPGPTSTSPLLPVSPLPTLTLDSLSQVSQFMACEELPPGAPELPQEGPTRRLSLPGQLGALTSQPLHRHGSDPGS
On to `Cc1cc2c(=O)n(Cc3ccco3)c(SCC(=O)NCc3ccco3)nc2s1`, for which the “hERG current change (%, negative = inhibition) at 10uM” value stood at -35.8%.

With `CCC1=C2CC[C@H]3C(=O)N(CC)C(=O)[C@H]3[C@H]2[C@@]2(Cc3ccccc3)C(=NCCOC)OC(=O)N2C1=O`, the “hERG current change (%, negative = inhibition) at 10uM” value turned out to be 10%.

For `Fc1ccc(CNCCc2ccccc2)cc1.O=C(O)C(=O)O`, the “hERG current change (%, negative = inhibition) at 10uM” value is -18.2%.

For `Clc1ccccc1OCCCCN1CCNCC1.O=C(O)C(=O)O`, the “hERG current change (%, negative = inhibition) at 10uM” value was 12.7%.

In the case of `Cc1cc(C)n2c(SCC(=O)NC3CCCCC3C)nnc2n1` (stereo not drawn), the “hERG current change (%, negative = inhibition) at 10uM” value is 29.5%.

For the compound `CC1=C(C(=O)N2CCCCC2)C2(CCC(C)CC2)OC1=O` (stereo not drawn), the “hERG current change (%, negative = inhibition) at 10uM” value is on record as -6.74%.

Consider `O=C(C1CCC1)N1CCN(c2ccnc3cc(Cl)ccc23)CC1`, for which the “hERG current change (%, negative = inhibition) at 10uM” value is recorded as -71.4%.

For the compound `COc1ccc(OCC(O)CN2CCN(c3ccc(OC)cc3)CC2)cc1.Cl` (stereo not drawn), the “hERG current change (%, negative = inhibition) at 10uM” value is -37.7%.

In the case of `COc1ccc(Cn2c(=O)[nH]c3cc(OC)c(OC)cc3c2=O)cc1`, the “hERG current change (%, negative = inhibition) at 10uM” value was 7.17%.

For `CCOc1cc(CNCc2ccccc2)ccc1OCc1ccc(Cl)cc1.Cl`, the “hERG current change (%, negative = inhibition) at 10uM” value is listed as -33.1%.

As to `O=C(N/C(=C/c1ccc(Br)cc1)C(=O)N1CCOCC1)c1ccco1`, the “hERG current change (%, negative = inhibition) at 10uM” value is on record as -24.1%.

Take `CN(C)CCCN(C(=O)c1ccc(S(=O)(=O)N2CCCC2)cc1)c1nc2ccc(Br)cc2s1.Cl`: the “hERG current change (%, negative = inhibition) at 10uM” value is listed as -47.9%.

Take `Cc1ccc2c(c1)C1CN(C)CCC1N2C(=O)c1cccc(S(=O)(=O)N2CC(C)CC(C)C2)c1.Cl` (stereo not drawn): the “hERG current change (%, negative = inhibition) at 10uM” value is reported as -44.8%.

For the compound `Cc1ccc(Cn2nnc3c(=O)[nH]c(C4CCN(S(=O)(=O)c5ccccc5F)CC4)nc32)cc1`, the “hERG current change (%, negative = inhibition) at 10uM” value stood at -19%.

As for `O=C(NCc1n[nH]c(=O)c2ccccc12)C1CC(=O)N(c2ccc(Cl)cc2)C1` (stereo not drawn), the “hERG current change (%, negative = inhibition) at 10uM” value is on record as -70.7%.

In the case of `CCCCn1c(=N)n(CC(O)COc2cccc(C)c2)c2ccccc21.Cl` (stereo not drawn), the “hERG current change (%, negative = inhibition) at 10uM” value is on record as -72.6%.

Regarding `COc1cccc(C2c3[nH]c4ccccc4c3CCN2Cc2ncc[nH]2)c1` (stereo not drawn), the “hERG current change (%, negative = inhibition) at 10uM” value is reported as -49.4%.

`O=C(Nc1ccncc1)c1cccc(S(=O)(=O)N2CCN(c3ccc(F)cc3)CC2)c1`: the “hERG current change (%, negative = inhibition) at 10uM” value was -82.9%.

As for `CCCn1c(CCNC(=O)c2cccs2)nc2ccccc21`, the “hERG current change (%, negative = inhibition) at 10uM” value is reported as -36.1%.

As for `Nc1ccc(C(=O)N2CCN(S(=O)(=O)/C=C/c3ccccc3)CC2)cc1[N+](=O)[O-]`, the “hERG current change (%, negative = inhibition) at 10uM” value is on record as -43.9%.

Consider `COc1ccccc1OCc1nnc(SCC(=O)NCc2ccco2)n1-c1ccccc1`, for which the “hERG current change (%, negative = inhibition) at 10uM” value was found to be -9.19%.

With `C[C@H]1CCC(=O)N([C@H](CSc2ccccc2)Cc2ccccc2)CC1`, the “hERG current change (%, negative = inhibition) at 10uM” value is reported as -37%.

For the compound `Cc1cccn2c(=O)c3cc(C(=O)N(C)C)n(C)c3nc12`, the “hERG current change (%, negative = inhibition) at 10uM” value stood at 2.7%.

Regarding `C/C(=N\NC(=O)c1cc(-c2ccc(O)cc2)nc2ccccc12)c1cccnc1`, the “hERG current change (%, negative = inhibition) at 10uM” value was determined as 11.7%.
